TRb-SRC2 inh: disrupts binding of human TR beta to SRC2. TRbeta-SRC2 peptide binding, fluorescence polarization; receptor liganded with 1 µM T3. Potency, µM (titrated, usually from 106 µM), most hits filed as inhibitors. 280,000 compounds, 0.065% hits. AID 1469; note: nearly all actives have a fitted effect of over 50% in size
Target sequence (P10828 whole entry, looked up): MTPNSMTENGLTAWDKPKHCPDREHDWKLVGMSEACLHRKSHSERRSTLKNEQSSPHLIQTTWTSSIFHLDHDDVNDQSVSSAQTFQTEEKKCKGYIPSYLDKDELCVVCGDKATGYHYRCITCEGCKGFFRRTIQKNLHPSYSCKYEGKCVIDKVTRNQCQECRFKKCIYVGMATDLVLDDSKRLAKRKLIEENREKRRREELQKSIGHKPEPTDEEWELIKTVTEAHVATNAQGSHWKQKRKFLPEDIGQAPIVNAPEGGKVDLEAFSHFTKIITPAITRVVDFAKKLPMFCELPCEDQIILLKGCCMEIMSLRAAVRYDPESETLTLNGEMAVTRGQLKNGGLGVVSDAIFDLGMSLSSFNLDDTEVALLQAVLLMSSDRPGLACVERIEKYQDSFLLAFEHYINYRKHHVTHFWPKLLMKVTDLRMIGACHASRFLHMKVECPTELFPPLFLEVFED
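Fluorescence polarization of 20 nM Texas Red SRC2 peptide with 0.6 uM human TRb ligand-binding domain, in Tris buffer with 1uM T3 and 5% DMSO. Incubated 5 hr ambient; normalized to unbound and bound controls.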
Tau FP inhib: inhibitors of human tau fibril formation; Potency, µM (series often up to 57.7 µM), usual class: inhibitors; AID 1468; P10636; K18 P301L tau heparin fibrillization, Alexa594 FP, 6 h; 280,000 compounds, 0.39% hits; note: nearly all actives have a fitted effect of over 55% in size
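Heparin (20 uM) drove fibril formation of recombinant tau K18 P301L, 15 uM unlabeled with 0.24 uM Alexa 594 label, for 6 hr at 37 C in 100 mM sodium acetate pH 7. Fluorescence polarization (555/632 nm) read 1 hr after 30 uM ThT.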
Tau ThT inhib: tau fibrillization inhibition (ThT binding) | 270,000 compounds, 2.1% hits | P10636 | Potency, µM (titrated, usually from 57.4 µM), actives largely listed as inhibitors | recombinant tau K18 P301L, heparin-induced fibrillization, ThT fluorescence | AID 1460; note: nearly all actives have a fitted effect of over 55% in size
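Fibril formation assay: tau K18 P301L at 15 uM with trace Alexa 594 label, heparin inducer 20 uM, pH 7 sodium acetate buffer, 37 C for 6 hr; endpoint ThT signal.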
Tau fluor cs: counter-screen for tau fibril formation inhibitors. AID 1463. tau K18 P301L (four-repeat tau fragment) Alexa594 fluorescence, heparin fibrillization. 280,000 compounds, 0.93% hits. Potency, µM (doses to about 57.7 µM); note: nearly all actives have a fitted effect of over 55% in size
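Human K18 P301L tau (15 uM unlabeled plus 0.24 uM Alexa 594-labeled, final) in 100 mM sodium acetate pH 7 was mixed with compound and 20 uM heparin and incubated 6 hr at 37 C.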
RGS12 GoLoco inh: RGS12 GoLoco-Gai1 interaction inhibition. P63096. Gai1:RGS12 GoLoco peptide FP, rhodamine, 10 min. Potency, µM (series often up to 61.6 µM), actives largely listed as inhibitors. 230,000 compounds, 0.44% hits. AID 880; active = well fitted inhibition curve with a large enough effect, not every such curve was filed as active; inactive = no such curve, though single readings can be large or run the other way; note: nearly all actives have a fitted effect of over 30% in size
TexasRed fluor: alters Texas Red total fluorescence, flagging assay interference. TRb/SRC2 Texas Red total fluorescence interference. Potency, µM (highest dose often 106 µM). 280,000 compounds, 0.29% hits. AID 1479; active = well fitted curve in either direction with a large enough effect; inconclusive = small, poorly fitted or top-dose-only effect
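Human TRb ligand-binding domain at 0.6 uM with 20 nM Texas Red SRC2 peptide in Tris buffer containing 1 uM T3 and 5% DMSO, incubated with compound 5 h at ambient temperature. Total fluorescence (555/632 nm) calculated as parallel + 2 × perpendicular.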
Hits are given with their value; - = inactive; ? = inconclusive; . = no result shown; [ ] = remark or other dose. This is a sample that favours compounds with a hit; in the whole collection about 3.2% have one here. Unless noted, calls come from the whole dose curve; as a rule, active = well fitted curve in the direction sought with a large enough effect; inconclusive = small, poorly fitted or top-dose-only effect, or another doubt; inactive = no such curve, though single readings can be large; an effect the other way counts as inactive or inconclusive.

SMILES	TRb-SRC2 inh	Tau FP inhib	Tau ThT inhib	Tau fluor cs	RGS12 GoLoco inh	TexasRed fluor
CCn1c(/C=C/N(C)c2ccccc2)[n+](CC)c2ccc(Cl)cc21	-	-	-	-	1µM	-
COc1cccc(CNC(=O)C2CCN(c3nnc(-n4c(C)ccc4C)s3)CC2)c1	-	?	?	-	.	-
CC[N+]1=C(C)C(C)(C)c2cc(C)ccc21	?	?	3.55µM	0.708µM[fluorescent]	-	39.8µM[fluorescent]
O=C(N/N=C/c1c[nH]c2ccccc12)c1[nH]c2ccc(Br)cc2c1-c1ccccc1	-	-	?	3.98µM[quencher]	-	-
Cn1cc(C(=O)N/N=C/C2=C(N3CCOCC3)C(=C\c3ccccc3)/CC2)ccc1=O	-	-	?	-	-	-
O=C1C(Nc2ccccc2)=C/C(=N/S(=O)(=O)c2cccs2)c2ccccc21	-	?	3.5µM	8.9µM[quencher]	-	-
CN1C(=O)/C(=C/c2cn(CC(=O)NCc3ccco3)c3ccccc23)NC1=S	-	?	13µM	?	-	-
O=C(NC(Cc1c[nH]c2ccccc12)C(=O)Nc1ccc(F)c([N+](=O)[O-])c1)c1cccs1 (configuration not stated)	-	-	?	15.8µM[quencher]	-	-
Cc1cc2ccccc2n1CCNC(=O)C(C)Oc1ccccc1 (configuration not stated)	50µM	?	?	-	-	?
CC(=O)OCC1OC(c2ccc3c(c2)OCO3)C=CC1OC(C)=O (configuration not stated)	-[11.2 µM]	-[11.6 µM]	-[11.5 µM]	-[11.6 µM]	.	?
O=C(COc1ccccc1)Nc1nnc(S(=O)(=O)N2CCCC2)s1	-	-	?	-	.	-
O=C(Nc1ccc2nc(SCCOc3ccccc3Cl)sc2c1)c1cccs1	-	10µM	-	?	.	-
CC(C)NC(=O)N1CCCC2(CCN(C(=O)c3cc(C(F)(F)F)cc(C(F)(F)F)c3)CC2)C1	.	.	.	.	-	.
Cc1o[nH]c(=O)c1CCC(N)C(=O)O (configuration not stated)	-	-	-	-	-	-
Cc1ccc2oc(-c3cccc(NC(=O)c4ccc(N5CCC(C)CC5)c([N+](=O)[O-])c4)c3)nc2c1	-	-	?	?	.	-
O=C(Nc1ccc(N2CCCC2)c(S(=O)(=O)Nc2cccc(C(F)(F)F)c2)c1)c1cccs1	-	-	-	10µM[quencher]	-	-
CC(C)(C)c1ccc(/C=N/NC(=O)Cc2c[nH]c3ccccc23)cc1	-	-	?	14µM[quencher]	-	-

Screens as filed in PubChem.
